Source: PubChem BioAssay (Tox21)
Values joined by “and” are separate entries in the source; they are usually repeats but may differ in a detail not shown here. Equal entries are not always repeated. Inconclusive results are not listed. Some structures have more than one record in an assay (separate samples or runs), and their calls can disagree. Active and inactive are the calls of the source. Unless noted, calls follow the shape of the dose curve; as a rule, active = well fitted curve in the direction sought with a large enough effect in the repeat runs; inconclusive = weak or mixed curves; inactive = no such curve, though single readings can be large; an effect the other way counts as inactive or inconclusive.

How the values were obtained:
[1] = qHTS assay to identify aromatase inhibitors - cell viability counter screen (AID 743084);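 also: cells stimulated with testosterone during compound exposure; nearly all actives have a fitted effect of over 55% in size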; also: potency is read from the fitted curve at half-maximal effect
[2] = biological target: Aryl hydrocarbon receptor (Homo sapiens) (UniProt P35869); assay: qHTS assay to identify small molecule that activate the aryl hydrocarbon receptor (AhR) signaling pathway (AID 743085); also: nearly all actives have a fitted effect of over 15% in size; also: potency is read from the fitted curve at half-maximal effect;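 as to activation: HG2L7.5c1 human HepG2 liver cells with stably integrated DRE-driven firefly reporter; series mostly up to about 70 µM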
How it was run: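 Luminescence read-out: ONE-Glo reagent, 30 min at room temperature, in HG2L7.5c1 HepG2 reporter cells treated 24 h at 37C. Viability was measured beforehand by CellTiter-Fluor fluorescence after 30 min at 37C.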

[3] = qHTS assay to identify small molecule that activate the aryl hydrocarbon receptor (AhR) signaling pathway - cell viability counter screen (AID 743086); also: nearly all actives have a fitted effect of over 45% in size; also: potency is read from the fitted curve at half-maximal effect
How it was run: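 HepG2-AhR-luc (HG2L7.5c1) cells, 4000/well, treated 24 h at 37 C with compound; viability measured as CellTiter-Fluor fluorescence after 30 min in the same wells as the luciferase read.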

[4] = biological target: Peroxisome proliferator-activated receptor gamma (Homo sapiens) (UniProt P37231); assay: qHTS assay to identify small molecule agonists of the peroxisome proliferator-activated receptor gamma (PPARg) signaling pathway (AID 743094; active = well fitted activation curve with a large enough effect in the signal ratio in the repeat runs, not every such curve was filed as active; the % refers to the signal ratio)
How it was run: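 Stably transfected HEK293H cells (GeneBLAzer PPARg UAS-bla) were incubated with test substances for 17 h at 37C after a 5 h pre-incubation; beta-lactamase activity was then detected by FRET substrate fluorescence.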

[5] = qHTS assay to identify small molecule antagonists of the peroxisome proliferator-activated receptor gamma (PPARg) signaling pathway - cell viability counter screen (AID 743194); also: nearly all actives have a fitted effect of over 55% in size; also: potency is read from the fitted curve at half-maximal effect
How it was run: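 Cytotoxicity counter screen in PPARg-bla HEK293H cells, same wells as reporter assay. Compounds plus 50 nM rosiglitazone (final) for 17 h at 37 C, then viability read by CellTiter-Glo luminescence.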

[6] = qHTS assay for small molecule agonists of the antioxidant response element (ARE) signaling pathway (AID 743202; active = well fitted activation curve with a large enough effect in the signal ratio in the repeat runs, not every such curve was filed as active; the % refers to the signal ratio; also: potency is read from the fitted curve at half-maximal effect)
How it was run: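 ARE-bla HepG2 cells (beta-lactamase reporter under the antioxidant response element), plated 5 hours, then exposed to compounds 16 hours at 37 C. LiveBLAzer B/G FRET substrate added for 2 hours at room temperature; fluorescence intensity read.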

[7] = qHTS assay for small molecule agonists of the antioxidant response element (ARE) signaling pathway - cell viability counter screen (AID 743203; calls by dose curve; also: nearly all actives have a fitted effect of over 55% in size; also: potency is read from the fitted curve at half-maximal effect)
How it was run: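 Cells (ARE-bla HepG2, 2,000/well) receive DMSO-dissolved compounds after a 5 hrs rest. Plates incubate 16 hrs at 37C/5% CO2. CellTiter-Glo luminescence is then recorded after 30 min at room temperature.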

[8] = qHTS assay for small molecule activators of the heat shock response signaling pathway - cell viability counter screen (AID 743209); also: nearly all actives have a fitted effect of over 50% in size; also: potency is read from the fitted curve at half-maximal effect
How it was run: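 Quantitative HTS format, Tox21 10K library. HeLa cells carrying an HSE-driven beta-lactamase reporter were treated 5 h at 37 C, then assessed for viability by CellTiter-Glo luminescence.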

[9] = biological target: Peroxisome proliferator-activated receptor gamma (Homo sapiens) (UniProt P37231); assay: qHTS assay to identify small molecule antagonists of the peroxisome proliferator-activated receptor gamma (PPARg) signaling pathway (AID 743191; calls by dose curve; also: series mostly up to about 63 µM; nearly all actives have a fitted effect of over 30% in size)
How it was run: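 GeneBLAzer PPARg UAS-bla HEK293H cells, 5 h post-plating, exposed to compounds 17 h at 37C. LiveBLAzer B/G FRET substrate added for 1 h at room temperature; beta-lactamase reporter read by fluorescence intensity.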

[10] = qHTS assay for small molecule activators of the heat shock response signaling pathway (AID 743210; active = well fitted activation curve with a large enough effect in the signal ratio in the repeat runs, with a control signal flat, not every such curve was filed as active; the % refers to the signal ratio; also: series mostly up to about 63 µM)
How it was run: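 HSE-bla HeLa cells (beta-lactamase reporter under heat shock response elements), plated overnight, then exposed to compounds 5 h at 37 C; LiveBLAzer B/G FRET substrate added, 2.5 h at room temperature, fluorescence intensity read.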

Measured: Potency

Chain of Aryl hydrocarbon receptor (Homo sapiens) (P35869 whole entry, looked up): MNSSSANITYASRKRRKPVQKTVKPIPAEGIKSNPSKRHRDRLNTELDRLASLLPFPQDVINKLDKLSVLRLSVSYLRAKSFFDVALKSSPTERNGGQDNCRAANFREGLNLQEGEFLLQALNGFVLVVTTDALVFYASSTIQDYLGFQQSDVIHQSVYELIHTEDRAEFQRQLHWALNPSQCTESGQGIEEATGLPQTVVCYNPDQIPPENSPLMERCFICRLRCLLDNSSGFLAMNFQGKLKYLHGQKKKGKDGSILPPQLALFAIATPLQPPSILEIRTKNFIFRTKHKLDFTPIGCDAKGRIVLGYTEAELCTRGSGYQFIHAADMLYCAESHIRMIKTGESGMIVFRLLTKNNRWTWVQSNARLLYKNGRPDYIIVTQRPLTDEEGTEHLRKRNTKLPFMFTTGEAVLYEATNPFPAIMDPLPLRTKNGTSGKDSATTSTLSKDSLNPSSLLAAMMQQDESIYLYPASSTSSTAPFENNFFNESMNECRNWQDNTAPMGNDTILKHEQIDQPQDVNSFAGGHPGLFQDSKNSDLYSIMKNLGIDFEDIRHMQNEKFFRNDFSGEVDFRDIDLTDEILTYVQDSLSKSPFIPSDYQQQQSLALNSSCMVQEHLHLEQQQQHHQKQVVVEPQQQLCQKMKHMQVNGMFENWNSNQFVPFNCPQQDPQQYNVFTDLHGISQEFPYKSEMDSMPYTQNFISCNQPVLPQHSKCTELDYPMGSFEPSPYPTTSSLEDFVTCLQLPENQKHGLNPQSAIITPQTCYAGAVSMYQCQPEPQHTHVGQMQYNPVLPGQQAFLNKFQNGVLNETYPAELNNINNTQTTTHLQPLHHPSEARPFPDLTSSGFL
Chain of Peroxisome proliferator-activated receptor gamma (Homo sapiens) (P37231 whole entry, looked up): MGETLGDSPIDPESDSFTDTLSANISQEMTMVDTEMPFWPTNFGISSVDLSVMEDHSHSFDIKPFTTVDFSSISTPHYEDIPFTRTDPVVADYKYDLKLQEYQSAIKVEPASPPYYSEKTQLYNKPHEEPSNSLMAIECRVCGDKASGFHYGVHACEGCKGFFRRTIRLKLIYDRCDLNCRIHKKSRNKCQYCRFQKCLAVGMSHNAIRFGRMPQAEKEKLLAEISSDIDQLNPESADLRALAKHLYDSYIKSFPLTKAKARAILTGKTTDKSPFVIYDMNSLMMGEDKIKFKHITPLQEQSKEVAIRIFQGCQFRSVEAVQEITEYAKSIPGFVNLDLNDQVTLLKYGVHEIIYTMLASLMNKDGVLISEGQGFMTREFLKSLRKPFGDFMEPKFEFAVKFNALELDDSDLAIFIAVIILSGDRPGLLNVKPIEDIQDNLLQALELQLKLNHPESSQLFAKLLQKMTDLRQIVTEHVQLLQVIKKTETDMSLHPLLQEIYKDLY

COc1cc(C(=S)N2CCOCC2)ccc1O
not listed: [9] | [10]
inactive: all other assays above

Clc1ccc2c(c1)C(N1CCNCC1)=Nc1ccccc1O2
54.5 µM (active) and inactive: [7]
not listed: [5] | [6] | [10]
inactive: all other assays above

Cc1c(O)cccc1C(=O)N[C@@H](CSc1ccccc1)[C@H](O)CN1C[C@H]2CCCC[C@H]2C[C@H]1C(=O)NC(C)(C)C
active: [1] 7.5 µM and 2.98 µM | [3] 13.3 µM and 11.9 µM | [5] 21.3 µM and 26.6 µM | [7] 15 µM and 26.6 µM
inactive: [2] | [8]

CCCCC/C=C/CC1CC(=O)OC1=O (stereo not drawn)
not listed: [7] | [9]
inactive: all other assays above

OCC(CO)N[C@H]1C[C@](O)(CO)[C@@H](O)[C@H](O)[C@H]1O
not listed: [6]
inactive: all other assays above

CCCN[C@H]1CCc2nc(N)sc2C1
not listed: [4] | [9] | [10]
inactive: all other assays above

Cc1cc(OCCOCC[N+](C)(C)Cc2ccccc2)ccc1C(C)(C)CC(C)(C)C
inactive: [2] | [4]
active: [1] 26.6 µM and 60.8 µM | [3] 29.8 µM and 60.8 µM | [5] 15.4 µM and 29.8 µM | [7] 19.2 µM and 29.8 µM | [8] 38.7 µM

NC(=Nc1ccccc1)Nc1ccccc1
active: [3] 6.11 µM | [6] 13.3 µM
not listed: [2] | [7]
inactive: all other assays above

CCC(C)(C)C(=O)O[C@H]1C[C@@H](C)C=C2C=C[C@H](C)[C@H](CC[C@@H]3C[C@@H](O)CC(=O)O3)[C@H]21
active: [8] 54.9 µM
inactive: [1] | [3] | [4] | [5] | [7]

COC(=O)/C=C/c1ccccc1
not listed: [2]
inactive: all other assays above

[Cl][In]([Cl])[Cl]
inactive: [1] | [2] | [3] | [7] | [8]

COC(=O)[C@H]1[C@H]2C[C@@H]3c4[nH]c5cc(OC)ccc5c4CCN3C[C@H]2C[C@@H](OC(=O)c2cc(OC)c(OC)c(OC)c2)[C@@H]1OC
active: [2] 68.5 µM and 39.7 µM
not listed: [4] | [6] | [9]
inactive: all other assays above

OCCN1CCNCC1
not listed: [2]
inactive: all other assays above

CCCNC(C)C(=O)Nc1ccccc1C (stereo not drawn)
not listed: [2]
inactive: all other assays above

O=C(O)c1cccc(C(=O)O)c1
not listed: [2] | [6]
inactive: all other assays above

CC1COC(=O)O1 (stereo not drawn)
not listed: [2]
inactive: all other assays above

Cc1cccc([N+](=O)[O-])c1C(=O)O
not listed: [2]
inactive: all other assays above

C/C=C/c1ccc(OCC)c(O)c1
not listed: [2] | [5]
inactive: all other assays above

c1cnc2cc3c(cc2n1)C1CNCC3C1
not listed: [3]
inactive: all other assays above

C=CC(=O)OCCCCCCCC
not listed: [2]
inactive: all other assays above

CC(C)CCOC(=O)c1ccc(N(C)C)cc1
not listed: [2] | [9]
inactive: all other assays above

CC(COc1ccccc1)N(CCCl)Cc1ccccc1 (stereo not drawn)
inactive: [1] | [3] | [4] | [9] | [8]
61.1 µM (active) and inactive: [7]

c1ccc2n[nH]nc2c1
not listed: [2]
inactive: all other assays above

CNC1(C)C2CCC(C2)C1(C)C (stereo not drawn)
not listed: [2]
inactive: all other assays above

Cc1ccc(-c2cc(C(F)(F)F)nn2-c2ccc(S(N)(=O)=O)cc2)cc1
inactive and 54.3 µM (active): [1]
active: [6] 26.6 µM
61.1 µM (active) and inactive: [7]
not listed: [2]
inactive: all other assays above
